# Measured values published in the supplement of paper PMC9254222.
# Whole data set: some 1,100 compounds, median “Wnt reporter firefly/Renilla luciferase ratio relative to plate median” near 1.1, cut for the highest 2% near 1.6. Many of the other results were omitted from the sample, so the highest values are more common in it than they were.
# Test system: HEK293T (UBE3A T485A transfected, BAR Wnt reporter)
# Experiment: Wnt reporter firefly/Renilla luciferase ratio relative to plate median (fold (linear ratio)); higher = more Wnt/beta-catenin reporter activation
# Details: 24 h
# How it was run: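 Wnt activity (firefly/Renilla ratio) and cell health (raw Renilla) were read with Dual-Glo luciferase and median-centred plate by plate. HEK293T cells, at 4500 cells/well in white 384-well plates with DMEM plus 10% FBS at 37°C and 5% CO2, carried a transfected BAR firefly luciferase Wnt reporter, TK-Renilla and an expression plasmid. The chemicals were applied by robot at 0.01–100 uM for 24 h, beginning four hours after transfection, and results were averaged across four biological replicates.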
Structure (SMILES),Wnt reporter firefly/Renilla luciferase ratio (concentration: 0.1 uM),Wnt reporter firefly/Renilla luciferase ratio (concentration: 1 uM),Wnt reporter firefly/Renilla luciferase ratio (concentration: 10 uM),Wnt reporter firefly/Renilla luciferase ratio (concentration: 100 uM),Wnt reporter firefly/Renilla luciferase ratio (concentration: 0.01 uM)
"C[C@]12CCC(=O)C=C1CC[C@@H]1[C@@H]2CC[C@]2(C)C(=O)CC[C@@H]12 [4-Androstene-3,17-dione]",1.04,1.01,1.12,0.219,
c1ccc2c(c1)oc1ccccc12 [Dibenzofuran],1.04,0.95,1.02,1.15,
Nc1ccc(-c2ccc(N)cc2)cc1 [Benzidine],1.22,1.11,1.23,0.579,
COC(=O)Nc1nc2ccccc2[nH]1 [Carbendazim],1.09,1.16,0.661,0.13,
CCON=C(CC)C1=C(O)CC(c2c(C)cc(C)cc2C)CC1=O (stereo unspecified) [Tralkoxydim],1.54,1.03,1.05,0.67,1.14
COc1cc(OC)nc(NC(=O)[N-]S(=O)(=O)c2ncccc2OCC(F)(F)F)n1.[Na+] [Trifloxysulfuron-sodium],1.02,1.23,1.22,1.52,1.06
"ClCC(Cl)CCl [1,2,3-Trichloropropane]",1.21,1.09,1.12,1.41,
O=C(O)C1C(C(=O)O)C2(Cl)C(Cl)=C(Cl)C1(Cl)C2(Cl)Cl (stereo unspecified) [Chlorendic acid],0.978,1.1,0.935,1.03,
O=C(O)C(F)(F)C(F)(F)C(F)(F)C(F)(F)C(F)(F)C(F)(F)C(F)(F)C(F)(F)C(F)(F)C(F)(F)F [Perfluoroundecanoic acid],1.11,0.936,0.954,0.68,
N#CC(Br)Br [Dibromoacetonitrile],1.15,1.01,1.17,1.19,
CCCCCCCCCC(CC)c1ccc(S(=O)(=O)O)cc1.OCCN(CCO)CCO (stereo unspecified) [Dodecylbenzene sulfonate triethanolamine(1:1)],1.13,1.29,1.13,1.01,
ClC1=C(Cl)[C@]2(Cl)[C@H]3[C@H]([C@@H]4C=C[C@H]3C4)[C@@]1(Cl)C2(Cl)Cl [Aldrin],1.2,0.895,1.15,1.43,
CN(C)C(=O)Nc1ccc(Cl)cc1 [Monuron],0.888,0.901,1.09,1.04,
N#Cc1cc(Br)c(O)c(Br)c1 [Bromoxynil],0.882,0.923,0.998,0.286,0.815
CCCN(CCC)N=O [N-Nitrosodipropylamine],1.18,0.939,1.15,1.06,
CO/N=C(/C1=NOCCO1)c1ccccc1Oc1ncnc(Oc2ccccc2Cl)c1F [Fluoxastrobin],1.27,0.946,0.315,1.23,1.16
O=C(O)C(F)(F)C(F)(F)C(F)(F)C(F)(F)C(F)(F)C(F)(F)C(F)(F)F,1.71,1.19,1.41,1.46,1.29
Nc1nc(N)nc(NC2CC2)n1 [Cyromazine],1.18,0.955,1.02,1.22,1.01
"CN(C)c1ccccc1 [N,N-Dimethylaniline]",1.11,1.11,0.912,1.02,
CCc1cccc(C)c1N(C(=O)CCl)C(C)COC (stereo unspecified) [Metolachlor],1.6,0.921,0.833,0.28,0.768
CCOC1Oc2ccc(OS(C)(=O)=O)cc2C1(C)C (stereo unspecified) [Ethofumesate],0.973,1.03,1.14,1.86,1.05
CCCCCCCCn1sccc1=O [Octhilinone],1.02,1.15,1.07,,

Structure (SMILES),Wnt reporter firefly/Renilla luciferase ratio (concentration: 0.1 uM),Wnt reporter firefly/Renilla luciferase ratio (concentration: 1 uM),Wnt reporter firefly/Renilla luciferase ratio (concentration: 10 uM),Wnt reporter firefly/Renilla luciferase ratio (concentration: 100 uM),Wnt reporter firefly/Renilla luciferase ratio (concentration: 0.01 uM)
C=C(C)C(=O)[O][Sn]([CH2]CCC)([CH2]CCC)[CH2]CCC [Tributyltin methacrylate],0.639,0.638,0.679,,
COS(=O)(=O)[O-].Cn1c(-c2ccccc2)cc(-c2ccccc2)[n+]1C [Difenzoquat metilsulfate],0.813,1.1,0.847,0.425,0.771
N#CC(CCc1ccc(Cl)cc1)(Cn1cncn1)c1ccccc1 (stereo unspecified) [Fenbuconazole],1.01,1.03,0.614,0.347,1.07
CNC(=O)CSP(=S)(OC)OC [Dimethoate],0.993,1.02,1.02,1.1,0.95
CCCCOC(=O)[C@@H](C)Oc1ccc(Oc2ccc(C#N)cc2F)cc1 [Cyhalofop-butyl],0.959,1.06,0.848,0.697,1.1
O=S(=O)([O-])C(F)(F)C(F)(F)C(F)(F)C(F)(F)C(F)(F)C(F)(F)C(F)(F)C(F)(F)F.[K+],1.12,1.24,1.39,0.833,
CC(C)Nc1nc(Cl)nc(NC(C)C)n1 [Propazine],1.1,1.01,1.03,1.11,1.55
COP(=O)(OC)OC=C(Cl)Cl [Dichlorvos],1.67,1.4,1.34,1.21,1.2
"Nn1cnnc1 [4-Amino-1,2,4-triazole]",1.22,0.928,1.27,1.43,
"Oc1cc(Cl)c(Cl)cc1Cl [2,4,5-Trichlorophenol]",1.12,0.917,0.962,,
O=P(O)(O)CCCl [Ethephon],1.23,1.18,0.988,1.19,0.756
ClC1(Cl)C2(Cl)C3(Cl)C4(Cl)C(Cl)(Cl)C5(Cl)C3(Cl)C1(Cl)C5(Cl)C24Cl (stereo unspecified) [Mirex],1.02,1.05,0.921,1.28,
CCCCCCOC(=O)c1ccccc1C(=O)OCCCCCC [Dihexyl phthalate],1.05,0.965,1.29,0.728,
"Clc1ccc(Cl)cc1 [1,4-Dichlorobenzene]",1.45,0.934,1.1,1.39,
O=C(O)C(F)(F)C(F)(F)C(F)(F)C(F)(F)C(F)(F)C(F)(F)C(F)(F)C(F)(F)C(F)(F)F,0.93,1.14,1.04,1.19,
[Cl-].[Cl-].[Hg+2] [Mercuric chloride],1.21,1.07,1.69,,
Cn1sc(Cl)cc1=O [5-Chloro-2-methyl-3(2H)-isothiazolone],1.28,1.07,1.07,0.458,
Clc1ccc(C(c2ccccc2Cl)C(Cl)(Cl)Cl)cc1 (stereo unspecified),0.989,0.858,0.978,1.08,
CNC(=O)ON=C(SC)C(=O)N(C)C [Oxamyl],1.22,1.11,1.43,0.291,1.55
CCOP(=O)(SC(C)CC)N1CCSC1=O (stereo unspecified) [Fosthiazate],0.761,0.922,1.5,0.772,0.839
C[C@]12C=CC3=C4CCC(=O)C=C4CC[C@H]3[C@@H]1CC[C@@H]2O [17beta-Trenbolone],1.08,1.18,0.938,0.146,
COP(=S)(OC)Oc1ccc([N+](=O)[O-])c(C)c1 [Fenitrothion],2.01,1.26,1.43,0.976,1.53

Structure (SMILES),Wnt reporter firefly/Renilla luciferase ratio (concentration: 0.1 uM),Wnt reporter firefly/Renilla luciferase ratio (concentration: 1 uM),Wnt reporter firefly/Renilla luciferase ratio (concentration: 10 uM),Wnt reporter firefly/Renilla luciferase ratio (concentration: 100 uM),Wnt reporter firefly/Renilla luciferase ratio (concentration: 0.01 uM)
COP(=O)(OC)SCn1c(=O)oc2cc(Cl)cnc21 [Azamethiphos],1.28,0.979,0.625,0.373,0.825
COc1ccc(C)cc1N [2-Methoxy-5-methylaniline],1.14,1.31,1.26,1.29,
CN1C2CC(OC(=O)C(CO)c3ccccc3)CC1C1OC12 (stereo unspecified) [Scopolamine],1.56,1.15,1.24,1.26,1.61
Cc1ccc(N)cc1 [4-Methylaniline],1.14,1.18,1.34,1.79,
CCC(=NOC/C=C/Cl)C1=C(O)CC(C2CCOCC2)CC1=O (stereo unspecified) [Tepraloxydim],0.79,1.12,1.08,1.18,0.655
CC(C)N(C(=O)COc1nnc(C(F)(F)F)s1)c1ccc(F)cc1 [Flufenacet],0.746,0.898,0.605,0.254,0.973
CCc1nn(C)c(C(=O)NCc2ccc(C(C)(C)C)cc2)c1Cl [Tebufenpyrad],0.632,0.279,0.218,0.51,0.583
Nc1cc(Cl)cc(C(=O)O)c1Cl [Chloramben],1.14,1.12,1.34,1.49,
Cc1c(COC(=O)[C@H]2[C@@H](/C=C(\Cl)C(F)(F)F)C2(C)C)cccc1-c1ccccc1 [Bifenthrin],1.35,1.11,0.982,0.325,0.843
"CCN(CC)CCO [N,N-Diethylethanolamine]",1.01,1.07,0.956,1.44,
O=C(O)c1c(Cl)ccc2cc(Cl)cnc12 [Quinclorac],1.3,1.14,1.14,1.58,1.38
CC1(C)C(C=C(Cl)Cl)C1C(=O)OCc1cccc(Oc2ccccc2)c1 (stereo unspecified) [Permethrin],0.873,1.11,1.19,0.865,0.82
CCCCc1ccccc1 [Butylbenzene],0.995,1.31,1.01,0.948,
N#Cc1nn(-c2c(Cl)cc(C(F)(F)F)cc2Cl)c(N)c1S(=O)C(F)(F)F (stereo unspecified) [Fipronil],0.896,0.987,0.889,0.402,0.954
Clc1ccc(C(Cl)(Cl)Cl)cc1 [4-Chlorobenzotrichloride],1.23,0.884,1.42,2.38,
CCCCCOC(=O)c1ccccc1C(=O)OCCCCC [Dipentyl phthalate],1.06,1.36,1.14,1.15,
C[n+]1ccc(-c2cc[n+](C)cc2)cc1 [Paraquat],1.36,1.06,1.01,1.77,1.31
ClC1=C(Cl)C2(Cl)C3C(Cl)C=CC3C1(Cl)C2(Cl)Cl (stereo unspecified) [Heptachlor],0.972,1.07,1.17,1.24,
COc1cnc(OC)n2nc(NS(=O)(=O)c3c(OCC(F)F)cccc3C(F)(F)F)nc12 [Penoxsulam],1.09,1.29,1.38,1.75,1.12
O=S(=O)([O-])C(F)(F)C(F)(F)C(F)(F)C(F)(F)F.[K+],1.15,1.04,1.23,1.73,
